Source: PubChem
The entries come from a sample that favours hits as a whole.
Tb PYK inh – T. brucei pyruvate kinase inhibition | Q57TT1 | TbPYK enzyme, Kinase-Glo Plus ATP luminescence, 45 min | Potency, µM (series often up to 76.8 µM), for the others: top-dose activity, negative = inhibition, most hits filed as inhibitors | actives 0.12% (n = 410,000) | AID 624173; note: potency is the fitted concentration of half-maximal effect; % is set by controls: 0 for no effect and ±100 for the full control effect; nearly all actives have a fitted effect of over 50% in size
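T. brucei PYK with substrate was exposed to pin-transferred compounds across a concentration series, then started with 130 uM ADP (final). After 45 min at room temperature, Kinase-Glo Plus luminescence was read, normalized and curve-fitted.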
Giardia FBPA inh – blocks Giardia fructose-bisphosphate aldolase activity. purified Giardia FBPA. AID 2451. actives 0.71% (n = 290,000). Potency, µM (series often up to 59.6 µM), for inactives: at the top dose activity, negative = inhibition, usual class: inhibitors. A8B2U2; note: potency is the fitted concentration of half-maximal effect; % is set by controls: 0 for no effect and ±100 for the full control effect; nearly all actives have a fitted effect of over 55% in size
Target sequence (A8B2U2 whole entry, looked up): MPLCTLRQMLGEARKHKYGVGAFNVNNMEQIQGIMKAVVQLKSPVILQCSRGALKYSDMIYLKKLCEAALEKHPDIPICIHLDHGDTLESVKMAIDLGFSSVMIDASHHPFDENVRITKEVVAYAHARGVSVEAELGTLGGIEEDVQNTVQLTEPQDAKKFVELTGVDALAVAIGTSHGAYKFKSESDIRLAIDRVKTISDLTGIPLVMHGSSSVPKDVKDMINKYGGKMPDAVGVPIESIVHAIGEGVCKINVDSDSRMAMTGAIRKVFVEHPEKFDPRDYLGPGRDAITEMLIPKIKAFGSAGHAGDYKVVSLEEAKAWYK
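Giardia FBPA (40 nM reagent) was preincubated 10 min at RT with compound (up to 57.5 uM final), then substrate plus GAPDH/TPI/NAD/arsenate coupling system with diaphorase/resazurin was added; resorufin fluorescence (525/598 nm) was read after 20 min.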
LmPK inh – blocks Leishmania mexicana pyruvate kinase activity; Q27686; purified LmPK, Kinase-Glo ATP luminescence, 1 h; Potency, µM (series often up to 57.5 µM), for the others: at the highest dose activity change, negative = inhibition, most hits filed as inhibitors; actives 0.37% (n = 290,000); AID 1721; note: potency is the fitted concentration of half-maximal effect; % is set by controls: 0 for no effect and ±100 for the full control effect
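In 50 mM imidazole pH 7.2 with 7 mM MgCl2, LmPK (0.1 nM) turned over PEP (0.5 mM) and ADP (0.1 mM) for 1 h at room temperature. Luciferase read-out of ATP.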
Sm TGR block – S. mansoni TGR enzyme inhibition | Q962Y6 | purified TGR, DTNB reduction, TNB absorbance 405 nm | Potency, µM (series often up to 114 µM), for inactives: at the highest dose activity change, negative = inhibition, actives largely listed as inhibitors | actives 3% (n = 360,000); note: potency is the fitted concentration of half-maximal effect; % is set by controls: 0 for no effect and ±100 for the full control effect; nearly all actives have a fitted effect of over 60% in size
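Kinetic colorimetric format: TGR-catalysed, NADPH-driven DTNB reduction monitored via TNB absorbance. Enzyme dispensed at 20 nM; compound exposure 15 min at room temperature before reaction start.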
CHX counter – counter-screen hit for Shiga toxin inhibitors, cycloheximide; max response, %; cell reporter, cycloheximide protein synthesis inhibition counterscreen; AID 2314; actives 12% (n = 300,000); in the data active = max response mostly above about 13%, no sharp cut-off; inactive = mostly below about 14%; note: read at 38.3 µM for the half of the compounds with a filed dose; 0% is about no effect
Shiga inhibitor – inhibitors of Shiga toxin in Vero cells; Vero cells, Shiga toxin protein synthesis inhibition reporter; actives 9.2% (n = 290,000); AID 2315; inhibition, % at 38.7 µM; in the data active = inhibition mostly above about 28%, no sharp cut-off; inactive = mostly below about 43%; note: 0% is about no effect
Starred values were filed as active, the others as inactive; ? = inconclusive; · = no result shown; + = active, no number; [ ] = remark or other dose. Unless noted, calls come from the whole dose curve; as a rule, active = well fitted curve in the direction sought with a large enough effect; inconclusive = small, poorly fitted or top-dose-only effect, or another doubt; inactive = no such curve, though single readings can be large; an effect the other way counts as inactive or inconclusive.

SMILES	Tb PYK inh	Giardia FBPA inh	LmPK inh	Sm TGR block	CHX counter	Shiga inhibitor
CNC(=O)c1ccc2nc(Cc3ccccc3)oc2c1	-1%	·	·	1%	·	·
COc1ccc(NS(=O)(=O)c2ccc(C(=O)N3CCCCCC3)cc2)cc1	19%	·	·	·	·	·
CCOC(=O)/C(=N/Nc1ccccc1OC)N1CCCc2ccccc21	-12%	0%	-2%	40µM*	-1	6
CCOC(=O)c1sc(N(Cc2ccccc2)C(=O)COC(=O)c2ccccc2O)nc1C	2%	0%	-3%	-8%	19*	32*
CCCCN(C)C(=O)C1CCN(Cc2ccc(OCc3ccccc3)cc2)CC1	-6%	-14%	-3%	1%	13	+
COC(=O)c1ccc(NC(=O)N2CCN(Cc3cc(=O)n4nc(-c5ccc(C)cc5)sc4n3)CC2)cc1	0%	·	·	5%	·	·
COc1cc(/C=N/NC(=S)Nc2cccnc2)cc(OC)c1OC	1%	11%	-2%	-2%	14	11
O=C1Nc2ccc(F)cc2C12Nc1ccccc1-c1nnc(SCc3ccccc3F)nc1O2 (centres undefined)	0%	-9%	0%	-24%	11	-18
Cc1ccc(C)c(OCc2cc(C(=O)N(C)Cc3ccccn3)no2)c1	-17%	-6%	5%	7%	29*	49*
Cc1ccc(NC(=O)C2COc3ccccc3O2)nc1 (centres undefined)	1%	6%	-6%	-2%	40*	56
Cn1ccc2c(OCC(=O)NCc3ccccc3Cl)cccc2c1=O	5%	·	·	8%	·	·
Cc1cc(C)c(Cn2c(=O)n(CCCCCC(=O)NCc3ccc4c(c3)OCO4)c(=O)c3sccc32)c(C)c1	3%	·	·	22%	·	·
Cc1c(CC(=O)NCC(C)C)c(=O)oc2cc3c(cc12)CCC(C)(C)O3	-6%	7%	-6%	5%	23*	41*
CC(C)CCNC(=O)c1cc2c(=O)n3ccccc3nc2s1	-5%	-1%	-7%	-9%	20*	41*
COc1ccc(N2CCN(CCCNC(=O)c3cnn(-c4ccc(F)cc4)c3-n3cccc3)CC2)cc1	-9%	·	·	0%	·	·
O=C(Nc1ccc(Cl)cc1)C1CCN(c2nc3ccccc3nc2C(F)(F)F)CC1	-7%	·	·	11%	·	·
C/C(CC(=O)NCc1ccccc1)=N\NC(=O)c1cnccn1	22%	0%	0%	-14%	12*	40*
Nc1cccc2c3c(oc12)CCCC3	-5%	?	0%	5%	9.4*	11
CCc1ccc(-c2cn3c(n2)sc2cc(C(=O)NCCC4=CCCCC4)ccc23)cc1	-7%	·	·	-5%	·	·
C#CCOCCOCCOCCNc1nc(N2CCN(C(=O)[C@H](CCCCN)n3cc([C@@H](N)[C@H](C)CC)nn3)CC2)nc(N2CCN(C(=O)[C@H](CCCCN)n3cc([C@@H](N)CC(N)=O)nn3)CC2)n1	-2%	·	·	·	·	·
C=CCOc1ccc(C2C(C(=O)c3ccco3)=C(O)C(=O)N2Cc2cccnc2)cc1 (centres undefined)	2%	-2%	-3%	-10%	18	+
CSCC[C@H](NC(=O)[C@H](CC(C)C)NC(=O)CNC(=O)[C@H](Cc1ccccc1)N(C)C(=O)[C@H](Cc1ccccc1)NC(=O)[C@H](CC(=O)O)NC(=O)[C@@H](N)CC(=O)O)C(N)=O	·	-5%	·	·	-10	-9
COc1cccc2sc(Nc3nnc(-c4ccccc4Cl)o3)nc12	2%	?	-1%	-6%	0	-3
COc1ccc(CCNC(=S)Nc2ccc(OC)cc2)cc1	-12%	3%	2%	-19%	5	11
Cn1c2ccccc2c(=O)c2c(=O)n(Cc3ccco3)c(-c3ccc(F)cc3)nc21	0%	1%	-6%	40µM*	0	-2
SMILES	Tb PYK inh	Giardia FBPA inh	LmPK inh	Sm TGR block	CHX counter	Shiga inhibitor
COc1cc(CNc2ccc(N3CCCCC3)cc2)ccc1OCC(=O)NC(C)(C)C	-8%	-8%	-1%	?	13*	40*
COc1ccc([N+](=O)[O-])cc1NS(=O)(=O)c1cc(C(=O)N2CCN(C)CC2)ccc1OC	-8%	·	·	-7%	·	·
CC(=O)Nc1ccc(-c2csc(-c3cccnc3)n2)cc1	-6%	8%	-4%	-6%	72*	111*
Cc1ccc(-c2cc(C(=O)Nc3cc(C)ccc3C)[nH]n2)c(O)c1	10%	0%	-7%	-3%	18*	30*
Cc1ccc(Cn2c(SCC(=O)NCc3ccco3)nc3ccsc3c2=O)cc1	1%	2%	6%	-30%	27*	42
Cc1cc(C=C2C(=O)NC(=O)NC2=O)c(C)n1-c1cccnc1	-9%	1%	-7%	-23%	-5	-6
Cc1ccc(-n2ncc3c(NCCCN(C)C)ncnc32)cc1Cl	-2%	·	·	7%	·	·
COc1ccc(/C=N/NC(=O)c2cccnc2)c(C(=O)O)c1OC	2%	-2%	-1%	?	8	36
COc1ccc(-n2c(=O)c3sc4ccccc4c3n(CC(=O)Nc3ccccc3F)c2=O)cc1	-8%	·	·	2%	·	·
COc1cc(C2SCCS2)cc(Br)c1Oc1ncccc1[N+](=O)[O-]	-4%	-27%	7%	14%	2	-8
COc1cccc(C(=O)COC(=O)c2ccc(NC(=O)c3ccccc3)cc2)c1	-1%	·	·	·	·	·
CN(/N=C/c1cc(Cl)ccc1O)C1=NS(=O)(=O)c2ccccc21	5%	-4%	0%	-19%	8	-3
COc1cc(NCc2ccccc2O)c2ncccc2c1	4%	-20%	0%	-2%	20*	28
CC1CCN(C2=NC(=O)/C(=C/c3ccccc3F)S2)CC1	-6%	0%	-1%	0%	38*	68*
Cc1c(Br)c(O)c(Br)c(O)c1/C=N/n1c(-c2ccccc2)n[nH]c1=S	?	-14%	-24%	35µM*	2	-7
O=C(O)c1cc(N/N=C/c2ccncc2)ccc1Cl	-2%	0%	-16%	-15%	21*	59*
O=C(Nc1nc2c(F)cccc2s1)c1ccc([N+](=O)[O-])o1	7%	-15%	-5%	-12%	11*	9
O=C(Cn1nnc2c(cnn2-c2ccc(F)cc2)c1=O)c1ccccc1F	4%	1%	2%	7%	9	19
COc1ccc(C(=O)NNC(=O)C2CCCO2)cc1 (centres undefined)	-14%	9%	5%	-3%	-2	-2
Cc1ccc(C)c(N2CCN(C(=O)Cn3ncc4c(=O)oc5ccccc5c43)CC2)c1	2%	·	·	8.9µM*	·	·
Cc1ccc2sc(NC(=O)CSc3nc(C)cc(C)c3C#N)nc2c1	7%	-1%	-2%	0%	47*	78*
O=C(Nc1nc(-c2ccc3c(c2)OCO3)cs1)C1CC1	-10%	-10%	-3%	2%	44*	66*
Cc1noc(C)c1-c1ccc2ncnc(NCc3cccc(C(F)(F)F)c3)c2c1	·	-3%	·	·	16	28
O=c1[nH]c(N/N=C/c2ccc(O)cc2)nc2ccccc12	-10%	-3%	-16%	-5%	36*	64*
Cn1c(SCC(=O)N2CCOCC2)ncc(C(=O)Nc2ccc(F)cc2)c1=O	3%	·	·	-7%	·	·
COc1cccc(-c2nc(SCC(=O)NCC3CCCO3)c(-c3ccc(Cl)cc3)[nH]2)c1 (centres undefined)	0%	·	·	0%	·	·
